Test systems include DU-145 prostate; K-562 leukemia; MALME-3M melanoma; MDA-MB-231 breast; RXF 393 renal; SF-268 CNS; SF-295 CNS; SF-539 CNS; UACC-257 melanoma; M14 melanoma; HCT-15 colon; HT29 colon; SNB-75 CNS; SNB-19 CNS; U251 CNS; SK-MEL-5 melanoma; UACC-62 melanoma; LOX IMVI melanoma; SK-MEL-28 melanoma; PC-3 prostate.
Holding throughout (assay): NCI-60 one-dose screen, 48 h (100 = growth as untreated, 0 = no growth, -100 = all killed)
Holding throughout (details): 10 µM unless noted

Compounds without any hit were thinned out: in the full panel of roughly 83,000, 20% have a hit.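 Method: cells in 96-well plates; compound added at one concentration; 48 h incubation; percent growth measured; values under 10 scored active.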 Unmarked numbers belong to inactive results. Activity calls are given as the source filed them.

As to `Cc1cc(NC(=O)c2cccc(C(F)(F)F)c2)ccc1-n1ccc2c(NC(=O)c3ccccc3)nccc21`, the growth in the test on DU-145 prostate is 112%; with K-562 leukemia, 91.2%; with MALME-3M melanoma, 99.7%; with MDA-MB-231 breast, 94.9%; in the test with RXF 393 renal, 118%; with SF-268 CNS, 103%. Besides, the growth in the test on SF-295 CNS is 102%; in the test on SF-539 CNS it was 95.9%; in the test on UACC-257 melanoma, 101%; with M14 melanoma it was 96.8%; with HCT-15 colon, 92.3%; in the test with HT29 colon it was 94.5%. Further, the growth in the test on SNB-75 CNS is 91.2%; in the test with SNB-19 CNS, 98.4%; in the test on U251 CNS, 95.7%; in the test on SK-MEL-5 melanoma it was 101%; with UACC-62 melanoma, 96.9%; with LOX IMVI melanoma, 101%. Also, the growth with SK-MEL-28 melanoma was 104%.
Take `CS(=O)(=O)Nc1cccc(-c2ccc3ncnc(Nc4cncc(Cl)c4)c3c2)c1`: the growth with DU-145 prostate is 38.6%; in the test on K-562 leukemia, 16.9%; in the test with MALME-3M melanoma, 40.3%; in the test with MDA-MB-231 breast it was 1.39% (active); with RXF 393 renal, 19.8%; in the test on SF-268 CNS, 42.4%. Further, the growth in the test with SF-295 CNS is -17.7% (active); in the test with SF-539 CNS, 2.94% (active); in the test with UACC-257 melanoma, 49.7%; in the test with M14 melanoma, 16.8%; in the test on HCT-15 colon, 16%; in the test on HT29 colon, 5.04% (active). The growth with SNB-75 CNS is 19.8%; in the test with SNB-19 CNS it was 51.4%; with PC-3 prostate, 19.8%; in the test on SK-MEL-5 melanoma it was 35.6%; with UACC-62 melanoma, 29%; with LOX IMVI melanoma, 11%. For the same molecule, in the test with SK-MEL-28 melanoma, the growth was 43.7%.
For `CN(C)CC/C=C1\c2ccccc2Sc2ccc(Cl)cc21`, the growth was 90.9% with DU-145 prostate; 16.4% in the test on K-562 leukemia; 69.8% in the test on MALME-3M melanoma; 69% in the test on MDA-MB-231 breast; 41.2% in the test on RXF 393 renal; 68.8% in the test on SF-268 CNS. Besides, the growth is 75.4% in the test with SF-295 CNS; 92.3% with SF-539 CNS; -54.4% (active) in the test on UACC-257 melanoma; -57.5% (active) in the test with M14 melanoma; 78.9% in the test with HCT-15 colon; 30.6% in the test on HT29 colon. Further, the growth was 52.4% with SNB-75 CNS; 85.2% in the test on SNB-19 CNS; 65% with PC-3 prostate; 34.1% in the test with SK-MEL-5 melanoma; 47.1% with UACC-62 melanoma; 53.6% with LOX IMVI melanoma. Moreover, the growth with SK-MEL-28 melanoma was 55.9%.
As for `COc1ccc(NC(=O)Nc2ccc(-c3ccc(OC)c(OC)c3)nc2C)cc1`, the growth was 72.2% in the test with DU-145 prostate; 73.2% in the test with K-562 leukemia; 44.1% with MALME-3M melanoma; 40.5% in the test on MDA-MB-231 breast; 58.2% in the test on RXF 393 renal; 59.2% in the test with SF-268 CNS. In addition, the growth is 102% with SF-295 CNS; 70.6% with SF-539 CNS; 55.5% in the test on UACC-257 melanoma; 72.1% in the test with M14 melanoma; 91.8% in the test with HCT-15 colon; 68.8% in the test with HT29 colon. In addition, the growth in the test on SNB-75 CNS was 47.5%; in the test with SNB-19 CNS, 71.5%; in the test with U251 CNS, 22.1%; with SK-MEL-5 melanoma, 23%; in the test on UACC-62 melanoma, 59.9%; in the test with LOX IMVI melanoma, 88.8%. In addition, in the test with SK-MEL-28 melanoma, the growth is 86.8%.
Turning to `CCCCOc1nc2ccc(Cl)cc2cc1/C=C/C(=O)/C=C/c1ccc(OC)cc1`, the growth in the test on DU-145 prostate was 93.8%; in the test with K-562 leukemia it was 87%; in the test with MALME-3M melanoma it was 100%; in the test with MDA-MB-231 breast, 106%; in the test on RXF 393 renal it was 119%; in the test on SF-268 CNS, 95.4%. The growth in the test on SF-295 CNS is 113%; in the test with SF-539 CNS, 104%; in the test on UACC-257 melanoma it was 89.7%; in the test on M14 melanoma, 66.3%; with HCT-15 colon it was 91.5%; with HT29 colon it was 71.6%. The growth in the test with SNB-75 CNS is 97.9%; with SNB-19 CNS it was 105%; with U251 CNS, 80.5%; in the test on SK-MEL-5 melanoma it was 93.9%; with UACC-62 melanoma it was 78.9%; with LOX IMVI melanoma, 71.5%. Further, the growth with SK-MEL-28 melanoma was 107%.
For the molecule `COc1ccccc1N1CCN(CC(O)COc2c(Br)c(Br)c(Br)c3c2OC(C)(C)C3)CC1` (configuration not stated), the growth in the test on DU-145 prostate is 97.2%; with K-562 leukemia it was 11%; with MALME-3M melanoma, 67.2%; in the test on MDA-MB-231 breast it was 44.9%; with RXF 393 renal, 40.2%; in the test on SF-268 CNS it was 131%. Moreover, the growth in the test with SF-295 CNS was 29.8%; in the test with SF-539 CNS, 94.1%; in the test on UACC-257 melanoma it was 96.9%; in the test with M14 melanoma it was 29.9%; with HCT-15 colon, 24.6%; with HT29 colon it was 5.44% (active). Also, the growth in the test with SNB-75 CNS was 71%; with SNB-19 CNS, 60.8%; with PC-3 prostate, 18.9%; in the test with SK-MEL-5 melanoma, 7.43% (active); in the test with UACC-62 melanoma it was 56.6%; in the test on LOX IMVI melanoma, 18.5%. For the same molecule, the growth in the test on SK-MEL-28 melanoma was 90.4%.
Consider `Cc1cccc(NCS(=O)(=O)O)c1`, for which the growth was 112% in the test with DU-145 prostate; 107% with K-562 leukemia; 102% with MALME-3M melanoma; 111% in the test on MDA-MB-231 breast; 109% in the test with RXF 393 renal; 109% with SF-268 CNS. Moreover, the growth in the test with SF-295 CNS was 106%; in the test on SF-539 CNS, 95.7%; with UACC-257 melanoma, 83.2%; in the test on M14 melanoma, 106%; with HCT-15 colon it was 101%; with HT29 colon it was 101%. Besides, the growth with SNB-75 CNS was 106%; in the test on SNB-19 CNS it was 101%; in the test with U251 CNS, 87.8%; in the test with SK-MEL-5 melanoma, 99.7%; with UACC-62 melanoma, 113%; in the test on LOX IMVI melanoma it was 95.2%. The growth in the test with SK-MEL-28 melanoma is 113%.
Turning to `CC(C)CNCC(O)COc1ccc(C(C)(C)c2ccc(OCC(O)CNCC(C)C)cc2)cc1` (configuration not stated), the growth was 44.7% with DU-145 prostate; -60% (active) in the test on K-562 leukemia; -63.1% (active) with MALME-3M melanoma; -14.4% (active) with MDA-MB-231 breast; 41.8% in the test with RXF 393 renal; 55.3% in the test on SF-268 CNS. Besides, the growth was 32.4% with SF-295 CNS; -41.1% (active) with SF-539 CNS; -37.4% (active) in the test with UACC-257 melanoma; -57.5% (active) in the test on M14 melanoma; 20.1% in the test with HCT-15 colon; -8.67% (active) in the test on HT29 colon. The growth with SNB-75 CNS is 63.9%; in the test with SNB-19 CNS it was 51.7%; in the test on PC-3 prostate, 47.4%; with SK-MEL-5 melanoma it was -95% (active); in the test on UACC-62 melanoma, -65.2% (active); in the test with LOX IMVI melanoma it was -79.9% (active). Also, the growth in the test with SK-MEL-28 melanoma was -60.5% (active).

For the origin of these results see PubChem BioAssay (NCI).
